Assay results reported in ChEMBL document CHEMBL1961873, “Compounds: GSK PKIS; Assays: Nanosyn kinase panel” (2012).

Columns and labels:
[1] = biological target: Calcium/calmodulin-dependent protein kinase type II subunit alpha (Homo sapiens) (UniProt Q9UQM7); settings: at 1 µM;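 note: reported value is a mean percent inhibition of CAMK2A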
[2] = biological target: Calcium/calmodulin-dependent protein kinase type II subunit delta (Homo sapiens) (UniProt Q13557); settings: at 0.1 µM
[3] = biological target: Calcium/calmodulin-dependent protein kinase type II subunit delta (Homo sapiens) (UniProt Q13557); settings: at 1 µM
[4] = biological target: T1, Calcium/calmodulin-dependent protein kinase type IV (Homo sapiens) (UniProt Q16566); settings: at 0.1 µM
T1 sequence (whole entry): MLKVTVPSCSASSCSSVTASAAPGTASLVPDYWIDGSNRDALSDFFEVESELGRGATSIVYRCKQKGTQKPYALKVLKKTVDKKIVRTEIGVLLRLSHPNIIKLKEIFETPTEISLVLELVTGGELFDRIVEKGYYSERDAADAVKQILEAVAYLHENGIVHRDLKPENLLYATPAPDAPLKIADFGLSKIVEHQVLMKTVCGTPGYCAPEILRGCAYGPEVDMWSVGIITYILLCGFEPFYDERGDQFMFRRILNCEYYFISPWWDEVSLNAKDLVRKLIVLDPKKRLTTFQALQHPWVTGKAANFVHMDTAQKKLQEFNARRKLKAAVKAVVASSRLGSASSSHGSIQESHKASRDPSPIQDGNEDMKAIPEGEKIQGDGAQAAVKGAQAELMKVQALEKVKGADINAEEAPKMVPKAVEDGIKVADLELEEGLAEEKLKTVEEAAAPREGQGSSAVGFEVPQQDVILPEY

[5] = biological target: T1, Calcium/calmodulin-dependent protein kinase type IV (Homo sapiens); settings: at 1 µM
[6] = biological target: T2, Serine/threonine-protein kinase Chk1 (Homo sapiens) (UniProt O14757); settings: at 0.1 µM
T2 sequence (whole entry): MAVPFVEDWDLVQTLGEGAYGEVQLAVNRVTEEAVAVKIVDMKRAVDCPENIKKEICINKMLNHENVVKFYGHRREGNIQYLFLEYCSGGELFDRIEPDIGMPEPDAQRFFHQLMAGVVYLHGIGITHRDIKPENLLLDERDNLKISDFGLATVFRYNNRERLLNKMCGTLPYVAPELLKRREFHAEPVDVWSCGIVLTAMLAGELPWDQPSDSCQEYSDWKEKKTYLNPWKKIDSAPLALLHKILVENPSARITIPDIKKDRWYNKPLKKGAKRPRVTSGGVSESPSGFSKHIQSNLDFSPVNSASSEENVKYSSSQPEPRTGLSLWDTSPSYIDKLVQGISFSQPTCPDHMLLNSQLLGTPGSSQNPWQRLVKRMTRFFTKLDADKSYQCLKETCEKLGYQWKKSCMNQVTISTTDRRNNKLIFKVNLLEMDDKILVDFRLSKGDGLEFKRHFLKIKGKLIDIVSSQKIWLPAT

[7] = biological target: T2, Serine/threonine-protein kinase Chk1 (Homo sapiens); settings: at 1 µM
[8] = biological target: Serine/threonine-protein kinase Chk2 (Homo sapiens) (UniProt O96017); settings: at 0.1 µM
[9] = biological target: Serine/threonine-protein kinase Chk2 (Homo sapiens) (UniProt O96017); settings: at 1 µM
[10] = biological target: Death-associated protein kinase 1 (Homo sapiens) (UniProt P53355); settings: at 0.1 µM;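 note: reported figure is the mean inhibition of DAPK1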
Death-associated protein kinase 1 (Homo sapiens), sequence (P53355 whole entry, looked up): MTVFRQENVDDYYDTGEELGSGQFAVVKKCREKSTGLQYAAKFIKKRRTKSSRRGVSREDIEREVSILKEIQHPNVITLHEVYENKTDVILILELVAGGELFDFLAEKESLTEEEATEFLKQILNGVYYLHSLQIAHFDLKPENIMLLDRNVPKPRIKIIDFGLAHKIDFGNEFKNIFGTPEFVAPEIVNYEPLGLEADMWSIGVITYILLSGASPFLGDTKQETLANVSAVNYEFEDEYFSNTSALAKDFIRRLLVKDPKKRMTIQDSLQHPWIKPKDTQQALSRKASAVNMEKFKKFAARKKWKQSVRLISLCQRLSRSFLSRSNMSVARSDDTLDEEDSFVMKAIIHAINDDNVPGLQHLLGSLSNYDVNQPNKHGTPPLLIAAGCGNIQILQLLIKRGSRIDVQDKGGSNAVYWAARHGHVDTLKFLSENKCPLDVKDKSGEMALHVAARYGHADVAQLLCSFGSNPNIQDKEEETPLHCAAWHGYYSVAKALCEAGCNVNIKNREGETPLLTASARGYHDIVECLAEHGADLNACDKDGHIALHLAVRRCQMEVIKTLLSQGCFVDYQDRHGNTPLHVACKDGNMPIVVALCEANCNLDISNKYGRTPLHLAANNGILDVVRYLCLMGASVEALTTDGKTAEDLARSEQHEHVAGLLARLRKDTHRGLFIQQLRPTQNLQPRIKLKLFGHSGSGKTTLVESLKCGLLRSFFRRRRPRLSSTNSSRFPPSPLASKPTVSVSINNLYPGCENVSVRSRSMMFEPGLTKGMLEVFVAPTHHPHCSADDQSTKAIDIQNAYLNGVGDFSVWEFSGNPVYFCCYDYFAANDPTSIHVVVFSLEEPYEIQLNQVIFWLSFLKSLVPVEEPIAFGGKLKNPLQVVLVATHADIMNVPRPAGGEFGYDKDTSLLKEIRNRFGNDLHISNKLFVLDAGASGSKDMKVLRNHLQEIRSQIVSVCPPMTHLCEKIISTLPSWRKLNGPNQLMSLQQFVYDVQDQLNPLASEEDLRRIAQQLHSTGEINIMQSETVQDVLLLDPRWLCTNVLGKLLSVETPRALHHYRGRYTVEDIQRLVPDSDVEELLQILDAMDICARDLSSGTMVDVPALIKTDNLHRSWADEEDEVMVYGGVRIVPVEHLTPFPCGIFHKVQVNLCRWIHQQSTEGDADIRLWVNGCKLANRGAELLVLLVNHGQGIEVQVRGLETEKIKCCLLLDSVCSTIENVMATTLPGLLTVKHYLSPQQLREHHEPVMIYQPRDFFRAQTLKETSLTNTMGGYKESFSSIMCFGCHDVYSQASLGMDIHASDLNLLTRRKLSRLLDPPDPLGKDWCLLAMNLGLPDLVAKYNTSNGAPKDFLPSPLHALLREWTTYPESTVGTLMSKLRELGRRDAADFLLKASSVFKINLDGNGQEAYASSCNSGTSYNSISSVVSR

Calcium/calmodulin-dependent protein kinase type II subunit alpha (Homo sapiens), sequence (Q9UQM7 whole entry): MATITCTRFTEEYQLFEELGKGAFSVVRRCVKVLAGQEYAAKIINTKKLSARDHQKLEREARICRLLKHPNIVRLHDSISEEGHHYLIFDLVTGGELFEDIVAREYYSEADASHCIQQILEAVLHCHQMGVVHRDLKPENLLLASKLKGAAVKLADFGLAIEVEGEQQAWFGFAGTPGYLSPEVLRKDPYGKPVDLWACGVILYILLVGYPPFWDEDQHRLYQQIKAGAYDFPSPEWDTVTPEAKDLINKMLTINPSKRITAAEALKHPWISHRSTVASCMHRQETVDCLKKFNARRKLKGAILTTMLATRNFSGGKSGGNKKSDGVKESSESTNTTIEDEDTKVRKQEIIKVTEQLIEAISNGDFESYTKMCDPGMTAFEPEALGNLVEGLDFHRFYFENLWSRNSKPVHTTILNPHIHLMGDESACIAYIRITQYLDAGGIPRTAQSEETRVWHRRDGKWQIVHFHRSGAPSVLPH
Serine/threonine-protein kinase Chk2 (Homo sapiens), sequence (O96017 whole entry): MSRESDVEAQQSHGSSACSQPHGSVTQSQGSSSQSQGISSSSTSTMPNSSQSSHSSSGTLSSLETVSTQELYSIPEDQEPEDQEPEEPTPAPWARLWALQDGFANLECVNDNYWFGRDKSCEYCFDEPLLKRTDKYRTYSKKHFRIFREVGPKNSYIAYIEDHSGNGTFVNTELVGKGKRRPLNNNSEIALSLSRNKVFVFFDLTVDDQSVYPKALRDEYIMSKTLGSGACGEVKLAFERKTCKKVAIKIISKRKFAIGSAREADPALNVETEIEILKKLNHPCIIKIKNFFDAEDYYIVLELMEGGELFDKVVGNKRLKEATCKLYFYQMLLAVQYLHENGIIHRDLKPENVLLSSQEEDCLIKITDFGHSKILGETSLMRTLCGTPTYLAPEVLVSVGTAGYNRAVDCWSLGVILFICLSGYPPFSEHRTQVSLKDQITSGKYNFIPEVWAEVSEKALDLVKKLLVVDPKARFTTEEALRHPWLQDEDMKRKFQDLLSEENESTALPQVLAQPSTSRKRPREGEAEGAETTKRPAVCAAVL
Calcium/calmodulin-dependent protein kinase type II subunit delta (Homo sapiens), sequence (Q13557 whole entry): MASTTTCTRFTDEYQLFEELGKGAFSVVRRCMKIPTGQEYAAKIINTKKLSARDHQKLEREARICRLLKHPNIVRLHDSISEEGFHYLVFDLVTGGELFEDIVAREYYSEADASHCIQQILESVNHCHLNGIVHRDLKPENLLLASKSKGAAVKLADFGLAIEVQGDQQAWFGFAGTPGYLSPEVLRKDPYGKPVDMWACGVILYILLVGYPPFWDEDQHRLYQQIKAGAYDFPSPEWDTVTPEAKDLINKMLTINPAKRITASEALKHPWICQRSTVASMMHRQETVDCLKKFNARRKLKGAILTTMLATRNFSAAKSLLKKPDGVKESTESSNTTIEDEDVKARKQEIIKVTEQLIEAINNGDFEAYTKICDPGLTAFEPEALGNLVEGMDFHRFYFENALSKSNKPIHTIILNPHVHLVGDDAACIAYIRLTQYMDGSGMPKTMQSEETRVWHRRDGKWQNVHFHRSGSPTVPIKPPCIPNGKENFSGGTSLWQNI

Row | Structure (SMILES) | inhibition [1] [%] | inhibition [2] [%] | inhibition [3] [%] | inhibition [4] [%] | inhibition [5] [%] | inhibition [6] [%] | inhibition [7] [%] | inhibition [8] [%] | inhibition [9] [%] | inhibition [10] [%]
1 | NS(=O)(=O)c1ccc(N/C=C2\C(=O)Nc3ccc4ncsc4c32)cc1 | 3.49 | 4.43 | 16.3 | -1.62 | -1.06 | 7.84 | 33 | 4.73 | 19.1 | 5.66
2 | Nc1nonc1-c1nc2cnccc2n1C1CCCCC1 | 0.68 | -1.42 | 4.05 | 1.07 | 1.19 | -0.67 | 1.88 | -2 | -1.47 | -1.34
3 | CCn1c(-c2nonc2N)nc2c(C#CC(C)(C)O)ncc(OCC3CCNCC3)c21 | 2.25 | 2.49 | 4.75 | -2.07 | -2.31 | -0.5 | 5.91 | 2.91 | 6.65 | 1.8
4 | CCn1c(-c2nonc2N)nc2c(C#CCN)ncc(OCCCN)c21 | -1.33 | -4.81 | -4.58 | -6 | -5.56 | -3.81 | 0.26 | -1.17 | 0.23 | -2.99
5 | NS(=O)(=O)c1ccc(-c2ccc3c(NC(=O)C4CC4)n[nH]c3c2)cc1 | 3.21 | 2.57 | 3.65 | 0.18 | 0.35 | 1.61 | 4.16 | 1.56 | 2.29 | 3.27
6 | COc1cccc(COc2cc(-n3cnc4ccccc43)sc2C(N)=O)c1 | -0.42 | 0.07 | -0.84 | 2.92 | -0.29 | 2.18 | -2.21 | -0.72 | -0.59 | 1.92
7 | CCn1c(-c2nonc2N)nc2c(C#CC(C)(C)O)nc(O[C@@H](CN)c3ccccc3)cc21 | 1.68 | -0.76 | 14.3 | -0.23 | 4.51 | -3.48 | 31.1 | 2.31 | 26.7 | -0.91
8 | NC(=O)c1sc(-n2cnc3cc(C(F)(F)F)ccc32)cc1OCc1ccccc1Br | -0.17 | 2.18 | 1.35 | 2.89 | 1.08 | -0.06 | 0.96 | 1.22 | 0.32 | 1.27
9 | COc1cc2c(cc1Nc1nc(Nc3ccsc3C(N)=O)c3cc[nH]c3n1)N(C(=O)CN(C)C)CCC2 | -4.91 | 3.02 | 13 | 2.85 | 12.1 | -2.04 |  | 2.31 | 11.8 | 2.17
10 | Fc1ccc(-c2ncn(C3CCNCC3)c2-c2ccnc(Oc3ccccc3)n2)cc1 | -2.16 | 1.37 | 2.5 | -1.82 | -2.43 | -1.72 | 0.04 | 1.16 | 1.46 | -0.62
11 | Cc1cc(-c2ccco2)cc(C)c1/C=C/c1cncc(-c2nn[nH]n2)c1 | -0.97 | -0.09 | 0.35 | 1.45 | 1.06 | -8.36 | -1.92 | -0.74 | -0.4 | 1.92
12 | COc1cccc(-n2ncc3c(N/N=C/c4ccncc4)ncnc32)c1 | 6.87 | 4.21 | 12.8 | -0.17 | -1.96 | 3.28 | 5.7 | 2.56 | 4.89 | 4.45
13 | COc1cc(C=NNc2ncnc3c2cnn3Cc2ccccc2)ccc1O | -4.25 | -4.62 | -0.47 | -2.48 | -3.98 | -2.18 | -3.22 | -3.42 | -3.47 | -3.06
14 | CCn1c(-c2nonc2N)nc2c(C#CC(C)(C)O)ncc(OC[C@@H]3CCCN3)c21 | -2.05 | 0.64 | 0.35 | 0.16 | -0.65 | -1.63 | 2.95 | 0.37 | 1.08 | 1.35
